# Values without a mark were called inactive. Records with an inconclusive call do not appear. A call without a number means that no potency is given here. Calls of active or inactive are those of the source. Unless noted, calls follow the shape of the dose curve; as a rule, active = well fitted curve in the direction sought with a large enough effect in the repeat runs; inconclusive = weak or mixed curves; inactive = no such curve, though single readings can be large; an effect the other way counts as inactive or inconclusive.
# Legend:
# [1] = qHTS assay to identify small molecule antagonists of the estrogen related receptor (ERR) signaling pathway from Tox21 library - cell viability counter screen (AID 1224834); also: nearly all actives have a fitted effect of over 30% in size; also: potency is read from the fitted curve at half-maximal effect
# Summary of the method: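 Multiplexed viability counter screen in ERR cells: 17.5 h compound exposure at 37 C, CellTiter-Fluor added, 30 min at 37 C/5% CO2, fluorescence read.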
# [2] = target: Luciferin 4-monooxygenase (Photinus pyralis) (UniProt P08659); assay: qHTS assay to identify small molecule inhibitors of firefly luciferase (AID 1224835); also: nearly all actives have a fitted effect of over 25% in size; also: potency is read from the fitted curve at half-maximal effect
# Luciferin 4-monooxygenase (Photinus pyralis), sequence (P08659 whole entry, looked up): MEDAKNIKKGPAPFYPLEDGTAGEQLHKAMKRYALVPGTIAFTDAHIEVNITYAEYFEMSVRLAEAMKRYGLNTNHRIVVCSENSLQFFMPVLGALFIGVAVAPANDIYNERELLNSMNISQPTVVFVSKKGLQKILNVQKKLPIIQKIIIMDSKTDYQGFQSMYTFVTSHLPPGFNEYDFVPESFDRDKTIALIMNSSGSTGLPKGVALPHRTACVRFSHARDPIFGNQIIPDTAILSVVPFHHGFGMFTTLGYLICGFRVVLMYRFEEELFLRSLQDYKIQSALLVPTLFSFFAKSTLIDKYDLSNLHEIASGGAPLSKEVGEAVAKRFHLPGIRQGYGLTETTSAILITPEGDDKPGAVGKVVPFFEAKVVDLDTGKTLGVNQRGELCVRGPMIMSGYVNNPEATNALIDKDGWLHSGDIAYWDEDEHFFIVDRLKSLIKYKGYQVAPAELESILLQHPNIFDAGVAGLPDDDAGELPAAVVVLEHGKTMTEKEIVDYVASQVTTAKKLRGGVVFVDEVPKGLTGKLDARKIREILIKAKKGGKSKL
# Summary of the method: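 Inhibition of purified Photinus luciferase is measured by luminescence. Substrate levels (D-luciferin, ATP) sit at their KM values. Each compound is tested in a concentration series.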
# [3] = qHTS assay to identify small molecule agonists of the constitutive androstane receptor (CAR) signaling pathway - cell viability counter screen (AID 1224836); also: nearly all actives have a fitted effect of over 45% in size; also: potency is read from the fitted curve at half-maximal effect
# Summary of the method: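 Cells were seeded and incubated 4 hrs. Compounds were added across 15 concentrations together with PK11195 at 0.75 uM final. Plates were incubated 23 hrs at 37 C. CellTiter-Fluor was added and fluorescence measured.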
# [4] = qHTS assay to identify small molecule antagonists of the constitutive androstane receptor (CAR) signaling pathway - cell viability counter screen (AID 1224837); also: nearly all actives have a fitted effect of over 45% in size; also: potency is read from the fitted curve at half-maximal effect
# Summary of the method: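 Read-out: CellTiter-Fluor fluorescence after 23 hr at 37 C/5% CO2. Cells: HepG2 double-stable for hCAR and CYP2B6-2.2kb. Compounds tested at 15 concentrations in the presence of CITCO, final concentration 50 nM.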
# [5] = target: Nuclear receptor subfamily 1 group I member 3 (Homo sapiens) (UniProt Q14994); assay: qHTS assay to identify small molecule antagonists of the constitutive androstane receptor (CAR) signaling pathway (AID 1224838);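 also: HepG2 cells stably expressing hCAR with CYP2B6 luciferase reporter stimulated by CITCO; nearly all actives have a fitted effect of over 40% in size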
# Nuclear receptor subfamily 1 group I member 3 (Homo sapiens), sequence (Q14994 whole entry, looked up): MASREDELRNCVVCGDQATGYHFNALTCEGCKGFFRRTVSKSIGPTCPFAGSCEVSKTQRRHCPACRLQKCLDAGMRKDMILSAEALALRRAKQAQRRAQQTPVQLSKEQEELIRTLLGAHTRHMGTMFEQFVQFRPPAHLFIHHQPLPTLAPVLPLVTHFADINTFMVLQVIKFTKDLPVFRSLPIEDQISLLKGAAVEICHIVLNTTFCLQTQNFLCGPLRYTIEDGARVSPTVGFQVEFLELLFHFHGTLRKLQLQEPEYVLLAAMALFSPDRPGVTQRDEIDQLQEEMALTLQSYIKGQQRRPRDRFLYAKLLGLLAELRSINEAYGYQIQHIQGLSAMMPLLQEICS
# Summary of the method: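 Read-out: ONE-Glo luciferase luminescence after 30 min at room temperature. HepG2-CYP2B6-hCAR double-stable cells, compounds in 15-point titration plus 50 nM CITCO final, 24 h at 37 C/5% CO2.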
# [6] = qHTS assay to identify small molecule antagonists of the estrogen related receptor signaling pathway with the pleiotropic PPARgamma coactivator (PGC) from Tox21 10K library - cell viability counter screen (AID 1224840; active = well fitted cell-killing curve with a large enough effect in the repeat runs, not every such curve was filed as active; also: nearly all actives have a fitted effect of over 40% in size; also: potency is read from the fitted curve at half-maximal effect)
# Summary of the method: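 Fluorescence read-out of CellTiter-Fluor viability reagent, added after cells had been exposed to compound in DMSO for 17.5 h at 37 C; 30 min development at 37 C/5% CO2. Cells: PGC/ERR line, 2,000/well.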
# [7] = qHTS assay to identify small molecule antagonists of the estrogen related receptor signaling pathway with the pleiotropic PPARgamma coactivator (PGC) from Tox21 10K library (AID 1224841; call rule not given here; also: actives are mostly falling curves and most rising ones were filed inactive; nearly all actives have a fitted effect of over 50% in size; also: potency is read from the fitted curve at half-maximal effect)
# Summary of the method: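 Luminescence read-out (One-Glo luciferase reagent, 30 min at room temperature) from PGC/ERR cells exposed to DMSO-dissolved test compounds for 18 h at 37 C; cells, 2,000 per well, had been preincubated 6 h before compound transfer.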
# [8] = qHTS assay to identify small molecule agonists of the estrogen related receptor signaling pathway with the pleiotropic PPARgamma coactivator (PGC) from Tox21 10K library (AID 1224842); also: nearly all actives have a fitted effect of over 15% in size; also: potency is read from the fitted curve at half-maximal effect
# Summary of the method: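 Luminescence from One-Glo (30 min, room temperature) measured after PGC/ERR cells had 18 h at 37 C with pinned compound (23 nL in DMSO). Cells had been seeded at 2,000 per well and pre-incubated 6 h.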
# [9] = qHTS assay to identify small molecule agonists of H2AX (AID 1224845; active = well fitted activation curve with a large enough effect in the signal ratio in the repeat runs, not every such curve was filed as active; the % refers to the signal ratio)
# Summary of the method: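 Phospho-H2AX Ser139 measured by HTRF (ex 320 nm; em 665 and 620 nm) after 24 hr antibody incubation. Compounds, 15 concentrations, 0.76% DMSO, were applied to CHO-K1 cells for 3hr at 37C before lysis.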
# [10] = qHTS assay to identify small molecule agonists of the hypoxia (HIF-1) signaling pathway (AID 1224846; active = well fitted activation curve with a large enough effect in the signal ratio in the repeat runs, not every such curve was filed as active; the % refers to the signal ratio)
# Summary of the method: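 Beta-lactamase FRET read-out (CCF4-AM substrate) from ME-180 cells carrying an HRE-driven bla reporter, after 17 hrs compound exposure at 37C/5% CO2. Cells were seeded at 2,000 per well in 0.5% dialyzed FBS medium and preincubated 5 hrs.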
# [11] = qHTS assay to identify small molecule agonists of H2AX - cell viability counter screen (AID 1224847; calls by dose curve; also: top concentration of the series differs between compounds; nearly all actives have a fitted effect of over 30% in size)
# Summary of the method: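 Cytotoxicity counter screen in wild-type CHO-K1 cells: a 3 hr compound treatment at 37C across 15 concentrations, followed by CellTiter-Glo luminescence to gauge viable cells.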
# [12] = qHTS assay to identify small molecule antagonists of the estrogen related receptor (ERR) signaling pathway from Tox21 library (AID 1224848); also: nearly all actives have a fitted effect of over 50% in size; also: potency is read from the fitted curve at half-maximal effect
# Summary of the method: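 Luciferase luminescence (ONE-Glo, 30 min room temperature) was the read-out. Cells of the NTP-supplied ERR line, 2,000 per well, were given 6 h at 37 C before compound addition in DMSO and 18 h exposure at 37 C.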
# [13] = qHTS assay to identify small molecule agonists of the estrogen related receptor (ERR) signaling pathway from Tox21 library (AID 1224849; calls by dose curve; also: nearly all actives have a fitted effect of over 15% in size); settings: ERR reporter cell line, ONE-Glo luciferase, 18 h; at 92.4 µM (top of the series) unless noted
# Summary of the method: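 Luminescence readout (ONE-Glo, 30 min RT) after 18 h compound exposure at 37 C of NTP-supplied ERR reporter cells; cells were plated 6 h before compound addition by pin tool.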
# [14] = qHTS RealTime-Glo MT Cell Viability Assay in HepG2 cells - 24 hour (AID 1224867); also: nearly all actives have a fitted effect of over 50% in size
# Summary of the method: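 Real-time, nonlytic viability: 600 HepG2 cells/well mixed with NanoLuc enzyme plus prosubstrate; 5 h settle, compound (DMSO) added by pintool; luminescence monitored over 40 h at 37 C.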
# [15] = qHTS RealTime-Glo MT Cell Viability Assay in HEK293 cells - 32 hour (AID 1224868); also: top concentration of the series differs between compounds; nearly all actives have a fitted effect of over 50% in size
# Summary of the method: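 Cells + reagent dispensed (600 cells/well, HEK293) → 5 h at 37 C/5% CO2 → 23 nL compound in DMSO pinned → 40 h at 37 C → luminescence read at 0, 8, 16, 24, 32, 40 h.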
# [16] = A CellTox Green Cytotoxicity Assay to monitor cytotoxicity in HEK293 cells - 0 hour (AID 1224869); also: nearly all actives have a fitted effect of over 50% in size
# Summary of the method: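 Read-out: fluorescence of a cell-impermeant cyanine dye staining DNA of dead cells, proportional to cytotoxicity. HEK293, 600 cells/well with reagent, compound (23 nL DMSO) added after 5 h; reads at 0, 8, 16, 24, 32, 40 h.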
# [17] = target: Nuclear receptor subfamily 1 group I member 3 (Homo sapiens) (UniProt Q14994); assay: qHTS assay to identify small molecule agonists of the constitutive androstane receptor (CAR) signaling pathway (AID 1224839);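 also: HepG2 cells stably carrying human CAR and a CYP2B6 luciferase reporter; nearly all actives have a fitted effect of over 15% in size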
# Summary of the method: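 Cells were plated and incubated 4 hrs, then dosed with compounds at 15 concentrations. PK11195 was added to 0.75 uM final. After 24 hrs at 37 C, luciferase luminescence was measured.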
# [18] = qHTS assay to identify small molecule agonists of the hypoxia (HIF-1) signaling pathway - cell viability counter screen (AID 1224844; calls by dose curve; also: nearly all actives have a fitted effect of over 50% in size; also: potency is read from the fitted curve at half-maximal effect)
# Summary of the method: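 CellTiter-Glo luminescence read-out, 30 min RT, taken in the same wells as the beta-lactamase HRE reporter assay; HRE-bla ME-180 cells, 0.5% dialyzed FBS, 17 hr compound treatment at 37C, 5% CO2.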
# [19] = qHTS RealTime-Glo MT Cell Viability Assay in HepG2 cells - 40 hour (AID 1224870); also: nearly all actives have a fitted effect of over 50% in size
# Summary of the method: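 Real-time viability: cells seeded at 600 per well together with NanoLuc and cell-permeant prosubstrate, compounds added after 5 h incubation. Luminescence tracked at 0, 8, 16, 24, 32 and 40 h of exposure.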
# [20] = target: Thyrotropin receptor (Homo sapiens) (UniProt P16473); assay: qHTS assay to identify small molecule agonists of the thyroid stimulating hormone receptor (TSHR) signaling pathway (AID 1224843; calls by dose curve; also: nearly all actives have a fitted effect of over 45% in size)
# Thyrotropin receptor (Homo sapiens), sequence (P16473 whole entry, looked up): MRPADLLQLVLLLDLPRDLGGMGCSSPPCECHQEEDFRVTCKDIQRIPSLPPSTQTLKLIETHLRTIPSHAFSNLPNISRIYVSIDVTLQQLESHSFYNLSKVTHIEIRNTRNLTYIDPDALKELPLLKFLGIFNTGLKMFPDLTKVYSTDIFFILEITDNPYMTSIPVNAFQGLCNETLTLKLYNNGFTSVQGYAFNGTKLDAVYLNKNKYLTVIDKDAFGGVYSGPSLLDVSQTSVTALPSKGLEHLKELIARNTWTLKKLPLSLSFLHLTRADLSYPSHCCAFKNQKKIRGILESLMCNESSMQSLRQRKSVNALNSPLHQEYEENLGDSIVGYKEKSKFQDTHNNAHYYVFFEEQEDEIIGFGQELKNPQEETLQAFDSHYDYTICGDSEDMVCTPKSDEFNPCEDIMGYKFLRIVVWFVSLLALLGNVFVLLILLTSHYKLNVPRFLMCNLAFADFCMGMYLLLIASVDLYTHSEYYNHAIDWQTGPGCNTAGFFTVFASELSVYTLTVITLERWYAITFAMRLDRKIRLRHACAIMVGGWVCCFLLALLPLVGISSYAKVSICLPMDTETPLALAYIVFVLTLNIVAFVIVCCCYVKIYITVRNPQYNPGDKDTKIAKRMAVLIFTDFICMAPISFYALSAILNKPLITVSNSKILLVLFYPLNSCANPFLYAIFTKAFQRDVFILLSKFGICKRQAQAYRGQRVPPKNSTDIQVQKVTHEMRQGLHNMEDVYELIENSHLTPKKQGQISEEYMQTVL
# Summary of the method: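 Agonist activity read as cAMP rise via d2/cryptate HTRF competition, 1 h room-temperature detection, in HEK293 cells expressing TSHR. Fifteen-point titrations, each run in triplicate, with a 30 min room-temperature incubation beforehand.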
SMILES,Potency [1],Potency [2],Potency [3],Potency [4],Potency [5],Potency [6],Potency [7],Potency [8],Potency [9],outcome [10],Potency [11],Potency [12],"activity change, positive = activation [13]",Potency [14],Potency [15],Potency [16],Potency [17],Potency [18],Potency [19],Potency [20]
CCCOC(=O)c1c(Cl)c(Cl)c(Cl)c(Cl)c1C(=O)OCCC,inactive,inactive,inactive,inactive,inactive,inactive,inactive,inactive,inactive,inactive,inactive,inactive,6.22%,inactive,inactive,inactive,–,–,–,–
CC(=O)OCC1=C(C(=O)O)N2C(=O)[C@@H](NC(=O)CSc3ccncc3)[C@H]2SC1,inactive,inactive,inactive,inactive,–,inactive,inactive,inactive,inactive,–,inactive,inactive,0.532% [at 42.5 µM],–,inactive,inactive,inactive,inactive,inactive,–
CC(=O)NCCO,inactive,inactive,inactive,inactive,–,inactive,–,–,inactive,inactive,inactive,–,–,inactive,–,–,inactive,inactive,inactive,inactive
O=C(O)CCS,inactive,inactive,inactive,inactive,inactive,inactive,inactive,inactive,inactive,inactive,inactive,inactive,4.53%,inactive,inactive,inactive,–,inactive,inactive,–
C=C(C)c1ccccc1,inactive,inactive,inactive,inactive,–,inactive,–,–,inactive,–,inactive,–,–,inactive,–,inactive,inactive,inactive,inactive,inactive
COc1ccc(C2C(=O)c3ccccc3C2=O)cc1,inactive,3.09 µM (active),inactive,inactive,inactive,inactive,inactive,10.6 µM (active),inactive,inactive,–,inactive,13.1% [at 42.5 µM],inactive,inactive,–,–,inactive,inactive,–
CCC(CO)(CO)[N+](=O)[O-],inactive,inactive,inactive,inactive,–,inactive,inactive,inactive,inactive,inactive,inactive,inactive,1.64%,inactive,–,inactive,inactive,inactive,inactive,inactive
CCC1CCC(CCC(=O)O)C1 (centres undefined),inactive,inactive,inactive,inactive,–,inactive,inactive,inactive,inactive,inactive,inactive,inactive,-14.4%,inactive,inactive,inactive,inactive,–,–,inactive
CC(C)c1ccc(C#N)cc1,inactive,inactive,inactive,inactive,–,inactive,inactive,inactive,inactive,inactive,inactive,inactive,-9.84%,inactive,–,inactive,inactive,inactive,inactive,inactive
COc1cc(OC)c2ccc(=O)oc2c1,inactive,inactive,inactive,inactive,inactive,inactive,–,–,–,inactive,inactive,–,–,–,inactive,inactive,–,inactive,inactive,inactive
Nc1c(Cl)cc(Cl)cc1[N+](=O)[O-],inactive,inactive,inactive,inactive,–,inactive,inactive,5.45 µM (active),inactive,inactive,–,inactive,-2%,–,inactive,inactive,inactive,inactive,inactive,inactive
Cc1ccccc1S(N)(=O)=O,inactive,inactive,inactive,inactive,–,inactive,–,–,inactive,inactive,inactive,–,–,inactive,inactive,inactive,inactive,inactive,inactive,inactive
CC(C(=O)O)c1ccc(C(=O)c2cccs2)cc1 (centres undefined),inactive,inactive,inactive,inactive,–,inactive,–,–,inactive,–,inactive,–,–,–,inactive,inactive,inactive,–,inactive,inactive
Cc1ccc2nc(N)[nH]c(=O)c2c1Sc1ccncc1,inactive,inactive,inactive,inactive,inactive,inactive,inactive,inactive,–,inactive,inactive,–,-24.3% [at 42.5 µM],–,–,inactive,–,inactive,inactive,–
CC(=O)OCCC1CCCCC1,inactive,inactive,inactive,inactive,–,inactive,–,–,inactive,inactive,inactive,–,–,inactive,–,inactive,inactive,inactive,inactive,–
COc1ccc(CCN(C)CCCN2CCc3cc(OC)c(OC)cc3CC2=O)cc1OC,inactive,inactive,inactive,inactive,–,inactive,–,–,inactive,inactive,inactive,–,–,inactive,inactive,inactive,inactive,inactive,inactive,–
Cc1c[nH]c2ccccc12,inactive,inactive,inactive,inactive,–,inactive,–,inactive,inactive,inactive,inactive,inactive,0.349% [at 42.5 µM],–,inactive,inactive,inactive,inactive,inactive,inactive
CC(C)(C)C(O)/C=C/c1ccc2c(c1)OCO2 (centres undefined),inactive,24.5 µM (active),inactive,inactive,inactive,inactive,–,–,inactive,inactive,inactive,–,–,inactive,inactive,–,–,inactive,inactive,inactive
CCOCCC(=O)OCC,inactive,inactive,inactive,inactive,inactive,inactive,–,–,inactive,inactive,inactive,–,–,inactive,inactive,inactive,inactive,–,inactive,–
CC1=CC[C@@]23C[C@@H]1C(C)(C)[C@@H]2CC[C@H]3C,inactive,inactive,inactive,inactive,–,inactive,–,–,inactive,inactive,inactive,–,–,–,inactive,inactive,inactive,inactive,inactive,inactive
CCC(=O)OCc1ccc(OC)cc1,inactive,inactive,inactive,inactive,inactive,inactive,–,–,inactive,inactive,inactive,–,–,inactive,–,–,–,–,inactive,inactive
CC(C)COC(=O)c1ccc(O)cc1,inactive,44.7 µM (active),inactive,inactive,inactive,inactive,–,–,–,inactive,–,–,–,–,–,inactive,–,inactive,inactive,–
Cc1ccc(NC(=O)N(C)C)cc1NC(=O)N(C)C,inactive,inactive,inactive,inactive,–,inactive,–,–,inactive,inactive,–,–,–,inactive,–,inactive,inactive,inactive,inactive,inactive
CCN(CC)c1ccc(C(=C2C=CC(=[N+](CC)CC)C=C2)c2ccc(S(=O)(=O)O)cc2S(=O)(=O)[O-])cc1,21.7 µM (active),8.94 µM (active),24.3 µM (active),27.3 µM (active),–,27.3 µM (active),8.63 µM (active),inactive,–,inactive,–,9.69 µM (active),-60.1%,inactive,inactive,inactive,–,8.71 µM (active),inactive,–
COc1ccc(C)cc1,inactive,inactive,inactive,inactive,–,inactive,–,–,inactive,inactive,inactive,–,–,inactive,inactive,inactive,–,inactive,–,–
CC(C)(O)CCc1ccccc1,inactive,inactive,inactive,inactive,–,inactive,–,–,inactive,inactive,–,–,–,inactive,inactive,–,–,inactive,–,inactive
CC(C)C1CCC(C(=O)N[C@H](Cc2ccccc2)C(=O)O)CC1 (some centres undefined),inactive,inactive,inactive,inactive,–,inactive,–,–,inactive,inactive,inactive,–,–,inactive,inactive,inactive,–,inactive,inactive,–
CCN(CC)C(=O)N1CCN(C)CC1,inactive,inactive,inactive,inactive,–,inactive,–,inactive,inactive,–,inactive,inactive,6.11% [at 42.5 µM],inactive,inactive,inactive,–,inactive,inactive,inactive

# From PubChem BioAssay (Tox21)
